Consider eight molecules from PubChem BioAssay (NCATS).

Records with an inconclusive call do not appear. Values without a mark were called inactive. The source made the active and inactive calls. Calls come from the whole dose curve; as a rule, active = well fitted inhibition curve with a large enough effect; inconclusive = small, poorly fitted or top-dose-only effect; inactive = flat fitted curve, though single readings scatter.
% is set by controls: 0 for no effect and ±100 for the full control effect.

The experiment deals with CRL-7250. As to the kind of experiment: Cytotoxic Profiling of Annotated Libraries Using Quantitative High-Throughput Screening (AID 1296008). Note: nearly all actives have a fitted effect of over 60% in size. The settings on record: Five cell lines viability, CellTiter-Glo ATP luminescence, 48-72 h; max response: hits give low values. The method, boiled down: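 Cells exposed to compounds for 48 or 72 hr at 37 degrees Celsius. Viability read as ATP-coupled luminescence with CellTiter-Glo after 10 min at room temperature.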
(In general: Cellular ATP, detected with luciferase, serves as a proxy for viable cell number.)
Take `C/C1=C\CC[C@H](C)CCO[C@@H]2O[C@H](CO[C@@H]3OC[C@](O)(COC1=O)[C@H]3O)[C@@H](O)[C@H](O)[C@H]2O`: the molecule was called inactive.
`C=C1CCC[C@]2(C)CC[C@@H](C(=C)C(=O)O)[C@H](O)[C@@H]12`: the max response is -0.497%.
Take `CCc1ccc(Cc2ccc3c(c2)[C@]2(OC3)O[C@H](CO)[C@@H](O)[C@H](O)[C@H]2O)cc1`: the outcome was inactive.
In the case of `CC(=O)OC1CC2(C)C3=CCC4(C)C5C(O)C(O)C(C(C)C)C5(C)CCC4(C)C3CCC2C(C)(C)C1OC1OC(CO)C(O)C(O)C1O` (stereo not drawn), the max response is -9.78%.
Consider `CC1(C)CC[C@]2(C(=O)O[C@@H]3O[C@H](CO[C@@H]4O[C@H](CO)[C@@H](O)[C@H](O)[C@H]4O[C@@H]4O[C@H](CO)[C@H](O)[C@H](O)[C@H]4O)[C@@H](O)[C@H](O[C@@H]4O[C@H](CO)[C@@H](O)[C@H](O)[C@H]4O)[C@H]3O)CC[C@]3(C)C(=CCC4[C@@]5(C)CC[C@H](O[C@@H]6OC[C@@H](O)[C@H](O)[C@H]6O)[C@@](C)(C(=O)O)C5CC[C@]43C)[C@@H]2C1` (stereo partly drawn), for which the max response was -1.09%.
Take `CC(C)S(=O)(=O)NC[C@H](C)c1ccc(NC(=O)c2cc(F)cc(F)c2)cc1`: the molecule was classed as inactive.
Turning to `COc1c2c(c(C)c3c1C(=O)OC3)OC1(C)CC(O)C(C(C)(C)O)C(C)(CCC(=O)O)C1C2` (stereo not drawn), the molecule was classed as inactive.
Regarding `CC(C)C(C#N)O[C@@H]1O[C@H](CO[C@@H]2O[C@@H](C)[C@H](O)[C@@H](O)[C@H]2O)[C@@H](O)[C@H](O)[C@H]1O` (stereo partly drawn), the max response was -4.82%.
